# Measured values published in the supplement of paper PMC8728848.
# Many of the other results were omitted from the sample, so the strongest signals are more common in it than they were.
# B1: FaeGac (Escherichia coli) (protein)
# chain: WMTGDFNGSVDIGGSITADDYRQKWEWKVGTGLNGFGNVLNDLTNGGTKLTITVTGNKPILLGRTKEAFATPVTGGVDGIPHIAFTDYEGASVVLRNPDGETNKKGLAYFVLPMKNAEGTKVGSVKVNASYAGVLGRGGVTSADGELLSLFADGLSSIFYGGLPRGSELSAGSAAAERTKLFGSLSRNDILGQIQRVNANITSLVDVAGSYRENMEYTDGTVVSAAYALGIANGQTIEATFNQAVTTSTQWSAPLNVAITYY
# B2: FedF (Escherichia coli), Q47212 (protein)
# chain: MRLKYILIIPLLLISLSVFASTLQVDKSVSYDWINSSASSAQVTGTLLGTGKTNTTQMPALYTWQHQIYNVNFIPSSSGTLTCQAGTILVWKNGRETQYALECRVSIHHSSGSINESQWGQQSQVGFGTACGNKKCRFTGFEISLRIPPNAQTYPLSSGDLKGSFSLTNKEVNWSASIYVPAIAKSYRLDTSITLPDTVNLKQNQATPVYYTFSAPSVSNTITGIPNQNDMPSSNVKLTIGPIQSKTTALYVQPDATGSWYDLSKSITMTVVKSSMLNFKGINAKPGNVTLSVPIVFEIQ
# Columns and labels:
# Test in all cases: glycan array binding signal (z-score within array); higher = stronger binding
# Details in all cases: glycan notation: IUPAC condensed, linker removed
# [1] = target: Fuc(a1-2)Gal(b1-4)GlcNAc(b1-3)Gal(b1-4)GlcNAc
# Outline: (§1)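 The binding signal is a Z-score computed within each array. Data were drawn from 3228 arrays in the Consortium for Functional Glycomics database, restricted to those with a known protein sequence. Scores were averaged over arrays of the same protein sequence at different concentrations or buffers, and over linkers, and negative values can be taken as non-binding.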
# [2] = target: Fuc(a1-2)Gal(b1-4)GlcNAc(b1-3)Gal(b1-4)GlcNAc(b1-3)Gal(b1-4)GlcNAc
# Outline: as §1
# [3] = target: Fuc(a1-2)Gal(b1-4)[Fuc(a1-3)]GlcNAc(b1-3)Gal(b1-4)[Fuc(a1-3)]GlcNAc(b1-3)Gal(b1-4)[Fuc(a1-3)]GlcNAc
# Outline: as §1
# [4] = target: Fuc(a1-2)[GalNAc(a1-3)]Gal(b1-4)GlcNAc
# Outline: as §1
# Fuc(a1-3)GlcNAc = target: Fuc(a1-3)GlcNAc
# Outline: as §1
# Gal(a1-4)Gal(b1-4)Glc = target: Gal(a1-4)Gal(b1-4)Glc
# Outline: as §1
# Gal(b1-2)Gal = target: Gal(b1-2)Gal
# Outline: as §1
# [5] = target: Gal(b1-3)GalNAc(b1-4)[Neu5Ac(a2-3)]Gal(b1-4)Glc
# Outline: as §1
# Gal(b1-4)GlcNAc = target: Gal(b1-4)GlcNAc
# Outline: as §1
# [6] = target: Gal(b1-4)GlcNAc(b1-3)Gal(b1-4)[Fuc(a1-3)]GlcNAc(b1-3)Gal(b1-4)[Fuc(a1-3)]GlcNAc
# Outline: as §1
# Gal3S(b1-4)GlcNAc = target: Gal3S(b1-4)GlcNAc
# Outline: as §1
# Gal3S6S(b1-4)GlcNAc6S = target: Gal3S6S(b1-4)GlcNAc6S
# Outline: as §1
# Gal4S6S(b1-4)GlcNAc = target: Gal4S6S(b1-4)GlcNAc
# Outline: as §1
# Gal6S(b1-4)Glc6S = target: Gal6S(b1-4)Glc6S
# Outline: as §1
# Glc(a1-4)Glc = target: Glc(a1-4)Glc
# Outline: as §1
# Glc(a1-6)Glc(a1-6)Glc = target: Glc(a1-6)Glc(a1-6)Glc
# Outline: as §1
# Glc(b1-4)Glc = target: Glc(b1-4)Glc
# Outline: as §1
# [7] = target: Man(a1-2)Man(a1-2)Man(a1-6)[Man(a1-3)]Man
# Outline: as §1
# [8] = target: Neu5Ac(a2-3)[GalNAc(b1-4)]Gal(b1-4)Glc
# Outline: as §1
# Neu5Gc(a2-3)Gal(b1-4)Glc = target: Neu5Gc(a2-3)Gal(b1-4)Glc
# Outline: as §1
# [9] = target: Fuc(a1-2)Gal(b1-4)[Fuc(a1-3)]GlcNAc(b1-3)Gal(b1-4)[Fuc(a1-3)]GlcNAc
# Outline: as §1
# [10] = target: Fuc(a1-2)[Gal(a1-3)]Gal(b1-4)[Fuc(a1-3)]GlcNAc
# Outline: as §1
# [11] = target: Fuc(a1-3)[Gal(b1-4)]GlcNAc(b1-2)Man(a1-3)[Fuc(a1-3)[Gal(b1-4)]GlcNAc(b1-2)Man(a1-6)]Man(b1-4)GlcNAc(b1-4)[Fuc(a1-6)]GlcNAc
# Outline: as §1
# [12] = target: Gal(a1-3)Gal(b1-4)[Fuc(a1-3)]GlcNAc(b1-2)Man(a1-3)[Gal(a1-3)Gal(b1-4)[Fuc(a1-3)]GlcNAc(b1-2)Man(a1-6)]Man(b1-4)GlcNAc(b1-4)GlcNAc
# Outline: as §1
# Gal(a1-3)GalNAc = target: Gal(a1-3)GalNAc
# Outline: as §1
# Gal(a1-6)Glc = target: Gal(a1-6)Glc
# Outline: as §1
# Gal(b1-3)Gal(b1-4)GlcNAc = target: Gal(b1-3)Gal(b1-4)GlcNAc
# Outline: as §1
# Gal(b1-3)GalNAc = target: Gal(b1-3)GalNAc
# Outline: as §1
# [13] = target: Gal(b1-3)GalNAc(a1-3)[Fuc(a1-2)]Gal(b1-4)GlcNAc
# Outline: as §1
# [14] = target: Gal(b1-3)GlcNAc(b1-2)Man(a1-3)[Gal(b1-3)GlcNAc(b1-2)Man(a1-6)]Man(b1-4)GlcNAc(b1-4)[Fuc(a1-6)]GlcNAc
# Outline: as §1
# [15] = target: Gal(b1-3)[Fuc(a1-4)]GlcNAc(b1-3)Gal(b1-4)[Fuc(a1-3)]GlcNAc
# Outline: as §1
# [16] = target: Gal(b1-4)GlcNAc(b1-2)Man(a1-6)Man(b1-4)GlcNAc(b1-4)GlcNAc
# Outline: as §1
# Gal3S(b1-4)Glc6S = target: Gal3S(b1-4)Glc6S
# Outline: as §1
# Gal3S(b1-4)GlcNAc6S = target: Gal3S(b1-4)GlcNAc6S
# Outline: as §1
# Gal6S(b1-4)GlcNAc = target: Gal6S(b1-4)GlcNAc
# Outline: as §1
# [17] = target: GlcNAc(a1-4)Gal(b1-4)GlcNAc(b1-3)Gal(b1-4)GlcNAc
# Outline: as §1
# [18] = target: GlcNAc(b1-2)Man(a1-3)[GlcNAc(b1-2)Man(a1-6)]Man(b1-4)GlcNAc(b1-4)[Fuc(a1-6)]GlcNAc
# Outline: as §1
# [19] = target: GlcNAc(b1-3)[GlcNAc(b1-6)]GalNAc
# Outline: as §1
# [20] = target: GlcNAc(b1-4)GlcNAc(b1-4)GlcNAc(b1-4)GlcNAc(b1-4)GlcNAc
# Outline: as §1
# GlcNAc3Prop(b1-4)GlcNAc = target: GlcNAc3Prop(b1-4)GlcNAc
# Outline: as §1
# [21] = target: Man(a1-2)Man(a1-3)[Man(a1-2)Man(a1-6)]Man
# Outline: as §1
# Man(a1-6)Man = target: Man(a1-6)Man
# Outline: as §1
# [22] = target: Neu5Ac(a2-3)Gal(b1-4)GlcNAc(b1-3)Gal(b1-4)[Fuc(a1-3)]GlcNAc
# Outline: as §1
# [23] = target: Neu5Gc(a2-3)Gal(b1-4)GlcNAc
# Outline: as §1
binder,measurement,setting,value
B1,glycan array binding signal (z-score),[1],-0.23
same,glycan array binding signal (z-score),[2],-0.359
same,glycan array binding signal (z-score),[3],-0.161
same,glycan array binding signal (z-score),[4],-0.577
same,glycan array binding signal (z-score),Fuc(a1-3)GlcNAc,0.65
same,glycan array binding signal (z-score),Gal(a1-4)Gal(b1-4)Glc,-0.179
same,glycan array binding signal (z-score),Gal(b1-2)Gal,0.274
same,glycan array binding signal (z-score),[5],-0.107
same,glycan array binding signal (z-score),Gal(b1-4)GlcNAc,-0.506
same,glycan array binding signal (z-score),[6],0.771
same,glycan array binding signal (z-score),Gal3S(b1-4)GlcNAc,0.384
same,glycan array binding signal (z-score),Gal3S6S(b1-4)GlcNAc6S,-0.43
same,glycan array binding signal (z-score),Gal4S6S(b1-4)GlcNAc,-0.495
same,glycan array binding signal (z-score),Gal6S(b1-4)Glc6S,0.68
same,glycan array binding signal (z-score),Glc(a1-4)Glc,10.9
same,glycan array binding signal (z-score),Glc(a1-6)Glc(a1-6)Glc,6.96
same,glycan array binding signal (z-score),Glc(b1-4)Glc,2.95
same,glycan array binding signal (z-score),[7],2.13
same,glycan array binding signal (z-score),[8],0.008
same,glycan array binding signal (z-score),Neu5Gc(a2-3)Gal(b1-4)Glc,-0.764
B2,glycan array binding signal (z-score),[1],-0.446
same,glycan array binding signal (z-score),[9],-0.053
same,glycan array binding signal (z-score),[10],0.755
same,glycan array binding signal (z-score),[11],-0.17
same,glycan array binding signal (z-score),[12],-0.084
same,glycan array binding signal (z-score),Gal(a1-3)GalNAc,-0.219
same,glycan array binding signal (z-score),Gal(a1-6)Glc,0.241
same,glycan array binding signal (z-score),Gal(b1-3)Gal(b1-4)GlcNAc,-0.144
same,glycan array binding signal (z-score),Gal(b1-3)GalNAc,-0.092
same,glycan array binding signal (z-score),[13],-0.088
same,glycan array binding signal (z-score),[14],0.741
same,glycan array binding signal (z-score),[15],-0.274
same,glycan array binding signal (z-score),[16],0.184
same,glycan array binding signal (z-score),Gal3S(b1-4)Glc6S,1.04
same,glycan array binding signal (z-score),Gal3S(b1-4)GlcNAc6S,0.729
same,glycan array binding signal (z-score),Gal3S6S(b1-4)GlcNAc6S,1.97
same,glycan array binding signal (z-score),Gal6S(b1-4)GlcNAc,0.402
same,glycan array binding signal (z-score),[17],0.918
same,glycan array binding signal (z-score),[18],1.99
same,glycan array binding signal (z-score),[19],-0.248
same,glycan array binding signal (z-score),[20],-0.269
same,glycan array binding signal (z-score),GlcNAc3Prop(b1-4)GlcNAc,13.7
same,glycan array binding signal (z-score),[21],0.257
same,glycan array binding signal (z-score),Man(a1-6)Man,-0.145
same,glycan array binding signal (z-score),[22],-0.292
same,glycan array binding signal (z-score),[23],-0.223
